Source: PubChem (National Center for Advancing Translational Sciences (NCATS))
In the library only some 3.3% were active in any assay of this set; here they are far more common.
S16 F2sN tox: cytotoxicity in S16 Pmp22-F2sN Schwann cells | S16 Pmp22-F2sN Schwann cells viability, CellTiter-Glo, 24 h | Potency, µM (doses to about 57.5 µM), most hits filed as cytotoxic | actives 0.48% (n = 43,000); note: nearly all actives have a fitted effect of over 65% in size
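CellTiter-Glo counter-screen, qHTS, 1536-well. Cells: S16(c9) Pmp22-F2sN, 500-1,000/well in DMEM + 10% FBS. Cpd 23 nL pin transfer, 24 h, 37C/5% CO2. Read: luminescence, CCD imager.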
mTORC1 inh: inhibitors of mTORC1 signaling in Tsc2-/- p53-/- MEF cells; Tsc2-/- p53-/- MEF, phospho-rpS6 immunofluorescence/PI, 24 h; Potency, µM (series often up to 38.3 µM), actives largely listed as inhibitors; actives 0.78% (n = 44,000); note: nearly all actives have a fitted effect of over 50% in size
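Compounds act on Tsc2-/-, p53-/- fibroblasts carrying an empty vector for 24 h before fixation and dual staining for phospho-S6 and DNA (propidium iodide). Values are percentages of cells above a rapamycin-defined pS6/PI threshold.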
FH mod: Identification of activators of human fumarate hydratase by quantitative high-throughput screening; AID 1347055, 2019; Fumarate hydratase, mitochondrial (Homo sapiens), P07954; FH coupled MDH/diaphorase resazurin fluorescence, 15 min; actives 0.22% (n = 54,000); Potency, µM (highest dose often 79.9 µM), hits mostly inhibitors; note: the screen sought activators but most active calls are inhibition curves; nearly all actives have a fitted effect of over 45% in size
PMP22 txn: modulators of PMP22 gene transcription in S16 Schwann cells; actives 2% (n = 43,000); Potency, µM (series often up to 57.5 µM), hits mostly inhibitors; AID 1508649; S16 Pmp22-F2sN Schwann cells, FLuc/NLuc coincidence luminescence, 24 h; active = clear falling dose curves in both reporters; inconclusive = both reporters move, but less clearly or upward; inactive = either reporter flat; the % is the NLuc reporter signal
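Schwann cells carrying the coincidence reporter were exposed to library compounds for 24 h at 37C, then lysed and read for FLuc and, after quenching, NLuc luminescence on a CCD imager.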
HTT promoter inh: inhibitors of huntingtin promoter activity. HEK293 HTT promoter firefly luciferase reporter, 24 h. Potency, µM (doses to about 57.5 µM), actives largely listed as inhibitors. actives 0.93% (n = 48,000); note: nearly all actives have a fitted effect of over 50% in size
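Firefly luciferase readout (Dual-Glo, 10 min RT) after 24 h, 37 °C compound exposure (final up to 57.5 uM) of HEK293 reporter cells cultured 24 h beforehand; PTC124 at 50 uM final as control inhibitor; activity scaled vehicle 0%, zero RLU -100%.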
HTT-AS promoter: activates huntingtin-antisense promoter activity; Potency, µM (top dose mostly 57.5 µM), usual class: activators; actives 0.24% (n = 48,000); HEK293 HTT-AS promoter firefly luciferase reporter, 24 h; response scale: percent change from vehicle, -100% = no light; note: nearly all actives have a fitted effect of over 55% in size
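Luminescence was read after Dual-Glo reagent and a 10 min room-temperature incubation. Values were normalized to vehicle (0% activity) and zero RLU (-100% activity). Reporter HEK293 cells had been exposed to compounds (up to 57.5 uM final) for 24 h.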
NLuc sat counter: inhibits NanoLuc at saturating substrate, PMP22 counter-screen | shares compounds with PMP22 txn | Secreted NLuc enzyme (filtered S16 cell medium), Nano-Glo luminescence | Potency, µM (highest dose often 57.5 µM), hits mostly inhibitors | actives 4% (n = 690) | AID 1508638
NLuc Km ctr: inhibits NanoLuc under Km conditions, PMP22 counter-screen. secreted NLuc enzyme, coelenterazine luminescence, Km conditions. Potency, µM (series often up to 57.5 µM), most hits filed as inhibitors. actives 5% (n = 690). AID 1508639. shares compounds with PMP22 txn
FLuc ctr PMP22: counter-screen for PMP22 expression modulators: firefly luciferase inhibition. shares compounds with PMP22 txn. purified P. pyralis FLuc, luminescence, 10 min. Potency, µM (titrated, usually from 57.5 µM), hits mostly inhibitors. 690 tested, under 10 active
Target sequence (P08659 whole entry, looked up): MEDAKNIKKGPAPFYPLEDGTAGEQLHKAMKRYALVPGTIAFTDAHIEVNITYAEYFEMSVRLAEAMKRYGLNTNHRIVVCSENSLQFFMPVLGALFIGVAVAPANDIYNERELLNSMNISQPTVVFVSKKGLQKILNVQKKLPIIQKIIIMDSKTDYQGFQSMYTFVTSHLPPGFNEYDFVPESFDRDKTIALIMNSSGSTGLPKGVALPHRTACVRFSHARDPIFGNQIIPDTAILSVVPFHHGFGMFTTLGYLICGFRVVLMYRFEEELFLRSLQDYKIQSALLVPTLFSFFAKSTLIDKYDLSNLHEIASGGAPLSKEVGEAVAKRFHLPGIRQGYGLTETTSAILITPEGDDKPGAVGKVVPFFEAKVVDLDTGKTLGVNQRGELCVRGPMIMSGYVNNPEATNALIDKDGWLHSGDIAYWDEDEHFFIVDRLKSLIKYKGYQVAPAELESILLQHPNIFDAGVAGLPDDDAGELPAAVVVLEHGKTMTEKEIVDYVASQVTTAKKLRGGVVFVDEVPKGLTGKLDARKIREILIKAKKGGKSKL
S16 F2sN tox cnf: confirmation of cytotoxicity in S16 Pmp22-F2sN Schwann cells (luciferase reporters placed in the Pmp22 gene); shares compounds with PMP22 txn; S16 Schwann cells viability, CellTiter-Glo ATP luminescence, 24 h; Potency, µM (series often up to 57.5 µM), actives largely listed as cytotoxic; actives 7% (n = 690); AID 1508641
PMP22 txn cnf: confirmation of modulators of PMP22 gene transcription in S16 cells; shares compounds with PMP22 txn; actives 22% (n = 690); S16 Schwann cells Pmp22-F2sN, dual luciferase, 24 h; AID 1508646; Potency, µM (top dose mostly 57.5 µM), most hits filed as inhibitors; active = clear falling dose curves in both reporters; inconclusive = both reporters move, but less clearly or upward; inactive = either reporter flat; the % is the FLuc reporter signal
Of the large screens only hits and unclear results are named; the others gave an inactive call (follow-up assays come after a bar, where shown). Unless noted, calls come from the whole dose curve; as a rule, active = well fitted curve in the direction sought with a large enough effect; inconclusive = small, poorly fitted or top-dose-only effect, or another doubt; inactive = no such curve, though single readings can be large; an effect the other way counts as inactive or inconclusive.

Cc1cc(C)c(NC(=O)Cn2c(=O)n(Cc3ccc4c(c3)OCO4)c(=O)c3ccccc32)c(C)c1	PMP22 txn inconclusive
COc1ccc(NC(=O)CSc2nc(-c3cccs3)cc(C(F)(F)F)c2C#N)cc1	none
CCN(C(=O)Cn1c(=O)n(Cc2ccc3c(c2)OCO3)c(=O)c2ccc(C(=O)NC3CCCCC3)cc21)c1cccc(C)c1	none
COc1cc(C2CC(=O)Nc3cc4c(cc32)OCCO4)cc(Br)c1OC (centres undefined)	S16 F2sN tox inconclusive, mTORC1 inh inconclusive, PMP22 txn 0.67µM, HTT promoter inh inconclusive | NLuc sat counter inactive | NLuc Km ctr inactive | FLuc ctr PMP22 inactive | S16 F2sN tox cnf inactive | PMP22 txn cnf inconclusive
CCOC(=O)c1ccc(-c2ccc(/C=C(\C#N)C(=O)Nc3cccc(C)c3)o2)cc1	PMP22 txn inconclusive | NLuc sat counter inconclusive | NLuc Km ctr inactive | FLuc ctr PMP22 inactive | S16 F2sN tox cnf inactive | PMP22 txn cnf 17µM
CCN1CCOC(=O)C1CC(=O)Nc1cccc(OC)c1 (centres undefined)	S16 F2sN tox inconclusive, mTORC1 inh 21µM, PMP22 txn 13µM | NLuc sat counter inactive | NLuc Km ctr inactive | FLuc ctr PMP22 inactive | S16 F2sN tox cnf inconclusive | PMP22 txn cnf inconclusive
CCC1=Nc2cc(C(=O)NCCN(CC)CC)ccc2Sc2ccccc21	mTORC1 inh inconclusive, PMP22 txn 17µM | NLuc sat counter inactive | NLuc Km ctr inactive | FLuc ctr PMP22 inactive | S16 F2sN tox cnf inactive | PMP22 txn cnf inconclusive
Cc1ccc(CNC(=O)c2ccc(-c3nc(CS(=O)(=O)c4ccc(C)cc4)c(C)o3)cc2)cc1	S16 F2sN tox inconclusive, FH mod inconclusive, PMP22 txn 13µM | NLuc sat counter inactive | NLuc Km ctr inactive | FLuc ctr PMP22 inactive | S16 F2sN tox cnf inactive | PMP22 txn cnf inactive
Cc1cccc(Nc2nc3c(S(=O)(=O)c4ccc(Br)cc4)nnn3c3ccsc23)c1C	PMP22 txn 12µM | NLuc sat counter inactive | NLuc Km ctr inconclusive | FLuc ctr PMP22 inactive | S16 F2sN tox cnf inactive | PMP22 txn cnf inconclusive
CN[C@H](C(=O)N[C@H](C(=O)N(C)[C@H](/C=C(\C)C(=O)O)C(C)C)C(C)(C)C)C(C)(C)c1ccccc1	none (no result: S16 F2sN tox, mTORC1 inh, PMP22 txn, HTT promoter inh, HTT-AS promoter)
CCS(=O)(=O)c1nc(S(=O)(=O)c2ccc(Cl)cc2)c(NCc2ccccc2Cl)s1	PMP22 txn 4.8µM | NLuc sat counter inconclusive | NLuc Km ctr inconclusive | FLuc ctr PMP22 inactive | S16 F2sN tox cnf inactive | PMP22 txn cnf inactive
Cc1ccc(S(=O)(=O)c2nnn3c2nc(N2CCOCC2)c2sccc23)cc1C	PMP22 txn 13µM | NLuc sat counter inconclusive | NLuc Km ctr inactive | FLuc ctr PMP22 inactive | S16 F2sN tox cnf inactive | PMP22 txn cnf inactive
